Laboratory results from PubChem BioAssay AID1159580 (chemical genetic matrix, 2015).
The campaign covered roughly 5,500 compounds. About 2,000 (36%) were called active. About 18% were inconclusive and are not listed. Rule as the data show it: active = normalized growth mostly below about 0.91 (no sharp cut-off); inconclusive = no clear call, values can overlap the other calls; inactive = mostly above about 0.92. The list shows a part of the results.

Assay: chemical genetic growth profiling, strain panel (AID 1159580);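 also: tested at 20 µM; growth read once vehicle control cultures reached saturation at 30 °C; 1 = growth at the plate median or of vehicle wells; lower values mean less growth of the strain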
Details: growth OD

Measured: normalized growth

O=c1cc(-c2ccc(O)cc2)oc2cc(O[C@@H]3O[C@H](CO)[C@@H](O)[C@H](O)[C@H]3O)cc(O)c12
inactive: S. cerevisiae deletion strains, locus YJR075W, strain HOC1, active compounds read low 0.993 | S. cerevisiae deletion strains, locus YKL009W, strain mrt4, active compounds read low 0.936 | S. cerevisiae deletion strains, locus YKL068W, active compounds read low 0.989 | S. cerevisiae deletion strains, locus YKL085W, strain MDH1 (second series), active compounds read low 0.974 | S. cerevisiae deletion strains, locus YKL085W, strain MDH1, active compounds read low 0.974 | S. cerevisiae deletion strains, locus YKL160W, strain elf1, active compounds read low 0.985 | S. cerevisiae deletion strains, locus YKR001C, strain vps1, active compounds read low 0.958 | S. cerevisiae deletion strains, locus YKR026C, strain gcn3, active compounds read low 1.01 | S. cerevisiae deletion strains, locus YKR091W, strain srl3, active compounds read low 1 | S. cerevisiae deletion strains, locus YLL001W, strain dnm1, active compounds read low 1.01 | S. cerevisiae deletion strains, locus YLL026W, active compounds read low 1.01 | S. cerevisiae deletion strains, locus YLL041C, strain sdh2, active compounds read low 1 | S. cerevisiae deletion strains, locus YLR027C, strain aat2, active compounds read low 0.997 | S. cerevisiae deletion strains, locus YLR039C, strain RIC1, active compounds read low 0.996 | S. cerevisiae deletion strains, locus YLR058C, strain SHM2, active compounds read low 0.989 | S. cerevisiae deletion strains, locus YLR102C, strain apc9, active compounds read low 0.968 | S. cerevisiae deletion strains, locus YLR113W, strain HOG1, active compounds read low 1.03 | S. cerevisiae deletion strains, locus YLR221C, strain rsa3, active compounds read low 1.04 | S. cerevisiae deletion strains, locus YLR258W, strain gsy2, active compounds read low 0.996 | S. cerevisiae deletion strains, locus YLR262C, strain YPT6 (second series), active compounds read low 1.02 | S. cerevisiae deletion strains, locus YLR262C, strain YPT6, active compounds read low 0.971 | S. cerevisiae deletion strains, locus YLR268W, strain sec22, active compounds read low 0.963 | S. cerevisiae deletion strains, locus YLR320W, strain mms22, active compounds read low 1.05 | S. cerevisiae deletion strains, locus YLR330W, strain CHS5, active compounds read low 0.985 | S. cerevisiae deletion strains, locus YLR342W, strain FKS1 (second series), active compounds read low 0.98 | S. cerevisiae deletion strains, locus YLR342W, strain FKS1, active compounds read low 1.01 | S. cerevisiae deletion strains, locus YLR357W, strain rsc2, active compounds read low 1.01 | S. cerevisiae deletion strains, locus YLR370C, strain arc18, active compounds read low 0.976 | S. cerevisiae deletion strains, locus YLR371W, strain rom2, active compounds read low 0.964 | S. cerevisiae deletion strains, locus YLR384C, strain iki3, active compounds read low 1.01 | S. cerevisiae deletion strains, locus YLR418C, strain cdc73, active compounds read low 0.964 | S. cerevisiae deletion strains, locus YML016C, strain PPZ1, active compounds read low 0.988 | S. cerevisiae deletion strains, locus YML032C, strain rad52, active compounds read low 0.973 | S. cerevisiae deletion strains, locus YML120C, strain ndi1, active compounds read low 0.986 | S. cerevisiae deletion strains, locus YML124C, strain tub3, active compounds read low 0.983 | S. cerevisiae deletion strains, locus YMR058W, strain fet3, active compounds read low 1.02 | S. cerevisiae deletion strains, locus YMR078C, strain ctf18, active compounds read low 1.01 | S. cerevisiae deletion strains, locus YMR125W, strain sto1, active compounds read low 0.968 | S. cerevisiae deletion strains, locus YMR129W, active compounds read low 1 | S. cerevisiae deletion strains, locus YMR205C, strain PFK2, active compounds read low 1.01 | S. cerevisiae deletion strains, locus YMR223W, strain ubp8, active compounds read low 1.01 | S. cerevisiae deletion strains, locus YMR231W, strain pep5, active compounds read low 1 | S. cerevisiae deletion strains, locus YMR307W, strain GAS1, active compounds read low 1.02 | S. cerevisiae deletion strains, locus YNL067W, strain RPL9B, active compounds read low 1.01 | S. cerevisiae deletion strains, locus YNL071W, strain lat1, active compounds read low 0.995 | S. cerevisiae deletion strains, locus YNL153C, strain GIM3, active compounds read low 1 | S. cerevisiae deletion strains, locus YNL183C, strain NPR1, active compounds read low 0.975 | S. cerevisiae deletion strains, locus YNL209W, strain ssb2, active compounds read low 0.994 | S. cerevisiae deletion strains, locus YNL233W, strain BNI4, active compounds read low 0.987 | S. cerevisiae deletion strains, locus YNL248C, strain rpa49, active compounds read low 1.08 | S. cerevisiae deletion strains, locus YNL250W, strain rad50, active compounds read low 0.98 | S. cerevisiae deletion strains, locus YNL271C, strain bni1, active compounds read low 0.975 | S. cerevisiae deletion strains, locus YNL298W, strain CLA4, active compounds read low 0.98 | S. cerevisiae deletion strains, locus YNL307C, strain MCK1, active compounds read low 0.973 | S. cerevisiae deletion strains, locus YNL322C, strain KRE1 (second series), active compounds read low 0.993 | S. cerevisiae deletion strains, locus YNL322C, strain KRE1, active compounds read low 0.987 | S. cerevisiae deletion strains, locus YNR049C, strain mso1, active compounds read low 1.03 | S. cerevisiae deletion strains, locus YNR052C, strain pop2, active compounds read low 0.997 | S. cerevisiae deletion strains, locus YOL012C, strain htz1 0.98 | S. cerevisiae deletion strains, locus YOL147C, strain pex11, active compounds read low 0.978 | S. cerevisiae deletion strains, locus YOR001W, strain rrp6, active compounds read low 1.04 | S. cerevisiae deletion strains, locus YOR061W, strain CKA2, active compounds read low 0.979 | S. cerevisiae deletion strains, locus YOR069W, strain VPS5, active compounds read low 0.978 | S. cerevisiae deletion strains, locus YOR070C, strain gyp1, active compounds read low 1.02 | S. cerevisiae deletion strains, locus YOR080W, strain dia2, active compounds read low 1.01 | S. cerevisiae deletion strains, locus YOR083W, strain WHI5, active compounds read low 0.974 | S. cerevisiae deletion strains, locus YOR106W, strain vam3, active compounds read low 0.966 | S. cerevisiae deletion strains, locus YOR136W, strain idh2, active compounds read low 0.958 | S. cerevisiae deletion strains, locus YOR144C, strain elg1, active compounds read low 0.98 | S. cerevisiae deletion strains, locus YOR184W, strain ser1, active compounds read low 1 | S. cerevisiae deletion strains, locus YOR231W, strain MKK1, active compounds read low 1.05 | S. cerevisiae deletion strains, locus YOR265W, strain rbl2, active compounds read low 1.01 | S. cerevisiae deletion strains, locus YOR270C, strain vph1, active compounds read low 1.06 | S. cerevisiae deletion strains, locus YOR290C, strain snf2, active compounds read low 0.961 | S. cerevisiae deletion strains, locus YOR316C, strain cot1, active compounds read low 0.969 | S. cerevisiae deletion strains, locus YPL051W, strain arl3, active compounds read low 1.03 | S. cerevisiae deletion strains, locus YPL078C, strain atp4, active compounds read low 0.968 | S. cerevisiae deletion strains, locus YPL106C, strain sse1, active compounds read low 1 | S. cerevisiae deletion strains, locus YPL240C, strain hsp82, active compounds read low 1.01 | S. cerevisiae deletion strains, locus YPL241C, strain CIN2, active compounds read low 0.994 | S. cerevisiae deletion strains, locus YPL256C, strain CLN2, active compounds read low 1 | S. cerevisiae deletion strains, locus YPR119W, strain clb2, active compounds read low 0.989 | S. cerevisiae deletion strains, locus YPR141C, strain kar3, active compounds read low 0.968 | S. cerevisiae deletion strains, locus YPR163C, strain tif3, active compounds read low 0.982 | S. cerevisiae deletion strains, locus YPR167C, strain met16, active compounds read low 0.979 | S. cerevisiae deletion strains, strain wtn01, active compounds read low 0.955 | S. cerevisiae strains, strain wild type, active compounds read low 0.993
